Assay results taken from PubChem BioAssay (EPA / NIEHS).
More than one record can exist for a structure, and the calls need not agree. The source made the active and inactive calls. The calls were made as follows: active = hit-call score of the fitted dose curve at least 0.9, where 1 is the maximum; inactive = score below 0.9.

These compounds were tested on Monokine induced gamma interferon (MIG), CXCL9 (gene 4283) (assay: BSK_3C_MIG: BioMAP Diversity Plus: 3C Assay for Monokine induced gamma interferon (MIG) Biomarker Activity (AID 2283021;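 as to AC50: MIG protein level measured by immunoassay in the treated endothelial cultures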)). Conditions: primary human endothelial cells (HUVEC); actives raise or lower the signal.
Procedure: BSK_3C is a cell-based, multiplexed-readout assay that uses umbilical vein endothelium, a human vascular primary cell, with measurements taken at 24 hours after chemical dosing in a 96-well plate.BSK_3C_MIG is an assay component measured in the BSK_3C assay. It measures MIG antibody related to regulation of gene expression using ELISA technology.Data from the assay component BSK_3C_MIG was analyzed into 1 assay endpoint. This assay endpoint, BSK_3C_MIG, was analyzed with bidirectional fitting relative to DMSO as the negative control and baseline of activity. Using a type of binding reporter, gain or loss-of-signal activity can be used to understand changes in the signaling as they relate to the gene CXCL9. Furthermore, this assay endpoint can be referred to as a primary readout, because this assay has produced multiple assay endpoints where this one serves a signaling function. To generalize the intended target to other relatable targets, this assay endpoint is annotated to the cytokine intended target family, where the subfamily is chemotactic factor.
The levels of cell surface (or secreted, indicated by the prefix "s") biomarker endpoints were measured by ELISA. Overt cytotoxicity to cells in confluent adherent cultures (all systems other than the BT system) was assessed by measuring total protein levels using sulforhodamine B (SRB) staining in parallel cultures at the time of biomarker measurements, indicated as SRB endpoints. For proliferation assays for adherent cell types, individual cell types are cultured at sub-confluence and relative cell numbers quantified by SRB staining at time points optimized for each system (48 h: 3C and CASM3C systems; 72 h: BT and HDF3CGF systems; 96 h: SAg system). SRB was performed by staining cells with 0.1% SRB after fixation with 10% TCA and reading wells at 560 nm.Viability and proliferation of PBMC (T cells) was quantified by Alamar Blue reduction for the SAg and BT systems. For PBMC viability (referred to as PBMC Cytotoxicity within the assay endpoint names), cells were plated (75,000/well in a 96-well plate) and then chemical samples added for 1 h before addition of activators, SEB and TSST-1 (20 ng/mL final concentration each). Cells were incubated for 90 h. Then, Alamar Blue (20 uL/well) (Invitrogen, Cat DAL1100) was added for 6 h, and the plates were read with a fluorescence microplate reader at 546/580 nm (excitation/emission). For PBMC proliferation, cells were plated and activated as above but incubated for only 16 h prior to addition of Alamar Blue. Plates were read after 6 h.

outcome, inactive:
C=C(C)C(=O)OCCOCCOCCOC(=O)C(=C)C
CCCCCCCCCCCCCCCC(=O)OC/C=C(C)/C=C/C=C(C)/C=C/C1=C(C)CCCC1(C)C
CN(C)C(=O)Nc1ccc(Oc2ccc(Cl)cc2)cc1
CC1(C)C2=CCCC(C)(C)[C@]23CC[C@H]1C3
CC(C=O)Cc1ccc(C(C)(C)C)cc1 (stereo not given)
O=C1c2ccccc2C(=O)c2c(O)ccc(O)c21
Cc1cc(CCC(=O)OCCOCCOCCOC(=O)CCc2cc(C)c(O)c(C(C)(C)C)c2)cc(C(C)(C)C)c1O
CCCCOC(=O)CCCCCCCC(=O)OCCCC
Clc1cc(Cl)c(-c2c(Cl)c(Cl)cc(Cl)c2Cl)cc1Cl
CS(=O)(=O)c1ccc(C2=C(c3ccccc3)C(=O)OC2)cc1
O=C(Nc1ccc2c(O)c(N=Nc3ccc(N=Nc4ccc(S(=O)(=O)O)cc4)cc3)c(S(=O)(=O)O)cc2c1)c1ccccc1
COc1ccc(CCN2CCC(Nc3nc4ccccc4n3Cc3ccc(F)cc3)CC2)cc1
CCCCCC(C=O)=Cc1ccccc1
IC(I)I
COc1cc(Cl)c(OC)cc1N
C=C(C)C(=O)OCCOCCOCCOCCOC(=O)C(=C)C
CN(C)C(=S)SC(=S)N(C)C
CC(CN=Cc1ccccc1O)N=Cc1ccccc1O (stereo not given)
C[C@@H]1CCN(C(=O)[C@H](CCCN=C(N)N)NS(=O)(=O)c2cccc3c2NC[C@H](C)C3)[C@@H](C(=O)O)C1
CC1(C)CCC[C@]2(C)[C@H]3CCO[C@]3(C)CC[C@@H]12
C=C(C)[C@H]1CC=C(C)C(=O)C1
COc1ccc(OC)c(N=Nc2c(O)ccc3ccccc23)c1
CC(=O)c1c(C)c([N+](=O)[O-])c(C(C)(C)C)c([N+](=O)[O-])c1C
C1=CC2C3C=CC(C3)C2C1 (stereo not given)
O=CN1CCOCC1
CS(=O)(=O)OCCCCOS(C)(=O)=O
CC(C)(N=C=O)c1cccc(C(C)(C)N=C=O)c1
CSCCC=O
O=C1OC[C@H](Cc2cccc(O)c2)[C@H]1Cc1cccc(O)c1
CCN(CC)C(=O)N(CC)CC
c1ccc(Oc2ccccc2)cc1
O=C1OC2(c3ccccc31)c1ccc(O)c(Br)c1Oc1c2ccc(O)c1Br
CCCCCCC(CO)CCCC (stereo not given)

AC50, active:
CC(C)(C)CC(C)(C)c1ccc(OCCOCC[N+](C)(C)Cc2ccccc2)cc1 8.17 µM
Oc1c(Cl)cc(Cl)c(Cl)c1Cc1c(O)c(Cl)cc(Cl)c1Cl 31.1 µM
CCCCN(CCCC)C(=O)N(CCCC)CCCC 12.5 µM
CCC(C)c1cc([N+](=O)[O-])cc([N+](=O)[O-])c1OC(=O)OC(C)C (stereo not given) 33.2 µM
CC1(C)CCC[C@]2(C)[C@H]3CCO[C@]3(C)CC[C@@H]12 34.9 µM
CC(=O)C1(C)CC2=C(CCCC2(C)C)CC1C (stereo not given) 20 µM
CC(=O)Nc1ccc(C(=O)CCl)cc1 10.9 µM
